Hits are enriched below; roughly 11% of the tested compounds scored in any of these assays.
G9a block: G9a (human) methyltransferase inhibition; G9a H3K9 monomethylation, AlphaScreen, 2 h; AID 504332; Potency, µM (highest dose often 102 µM), for inactives: at the highest dose activity, negative = inhibition, usual class: inhibitors; Q96KQ7; 350,000 compounds, 8.8% hits; note: % is set by controls: 0 for no effect and ±100 for the full control effect; nearly all actives have a fitted effect of over 75% in size
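AlphaScreen read-out: biotin-H3K9 peptide (500 nM) methylation by 20 nM enzyme with 20 uM SAM, 2 h at room temperature after 15 min compound preincubation; anti-monomethyl H3K9 antibody plus donor/acceptor beads, 10 min dark.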
BAZ2B block: BAZ2B (human) inhibition. AlphaScreen BAZ2B-H3K14Ac peptide displacement. AID 504333. 360,000 compounds, 4.4% hits. Potency, µM (doses to about 114 µM), for inactives: at the highest dose activity change, negative = inhibition, usual class: inhibitors. Q9UIF8; note: % is set by controls: 0 for no effect and ±100 for the full control effect; nearly all actives have a fitted effect of over 60% in size
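BAZ2B 50 nM plus b-H3(5-23)K14Ac 50 nM, PBS pH 7.4/0.01% Tween-20, 30 min RT; compound added (max 110 uM), 30 min RT; streptavidin donor/Ni-chelate acceptor beads 10 ug/mL final, 20 min dark; AlphaScreen read.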
JMJD2A Tudor inh: JMJD2A Tudor domain (human) inhibition; AlphaScreen JMJD2A-Tudor / H3K4me3 peptide binding; Potency, µM (series often up to 114 µM), for the others: at the top dose activity change, negative = inhibition, actives largely listed as inhibitors; 390,000 compounds, 4.4% hits; note: % is set by controls: 0 for no effect and ±100 for the full control effect; nearly all actives have a fitted effect of over 50% in size
HP1b chromo inh: blocks HP1-beta chromodomain binding to methylated histone tails | AID 540317 | AlphaScreen HP1-beta / biotin-H3K9me3 peptide binding | 390,000 compounds, 0.56% hits | Potency, µM (highest dose often 114 µM), inactives show at the top dose activity change, negative = inhibition, most hits filed as inhibitors; note: nearly all actives have a fitted effect of over 70% in size
Target sequence (P83916 whole entry, looked up): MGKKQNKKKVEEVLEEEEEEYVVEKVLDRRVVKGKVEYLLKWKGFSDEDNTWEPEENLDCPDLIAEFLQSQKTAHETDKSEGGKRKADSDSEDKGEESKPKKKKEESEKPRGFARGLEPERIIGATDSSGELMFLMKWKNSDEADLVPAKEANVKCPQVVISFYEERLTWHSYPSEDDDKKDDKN
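Compound inhibition of the preformed complex between 50 nM HP1-beta and 50 nM biotinylated H3K9me3 peptide was read by AlphaScreen. Buffer was PBS pH 7.4 with 0.01% Tween-20. Incubations ran 30 min at room temperature, with 10 ug/mL donor/acceptor beads.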
PLK1 PBD inh: blocks phosphopeptide binding to human PLK1 polo-box domain. P53350. Plk1 PBD binding of FITC phosphopeptide, fluorescence polarization. Potency, µM, inactives show max response, negative = inhibition, usual class: inhibitors. 360,000 compounds, 2.8% hits. AID 720504; note: series mostly up to about 57 µM; % is set by controls: 0 for no effect and ±100 for the full control effect; nearly all actives have a fitted effect of over 65% in size
VDR inh: blocks the human vitamin D receptor | VDR-SRC2-3 peptide fluorescence polarization, 2 h | Potency, µM, inactives show max response, negative = inhibition, actives largely listed as inhibitors | 400,000 compounds, 0.93% hits; note: % is set by controls: 0 for no effect and ±100 for the full control effect
Target sequence (P11473 whole entry, looked up): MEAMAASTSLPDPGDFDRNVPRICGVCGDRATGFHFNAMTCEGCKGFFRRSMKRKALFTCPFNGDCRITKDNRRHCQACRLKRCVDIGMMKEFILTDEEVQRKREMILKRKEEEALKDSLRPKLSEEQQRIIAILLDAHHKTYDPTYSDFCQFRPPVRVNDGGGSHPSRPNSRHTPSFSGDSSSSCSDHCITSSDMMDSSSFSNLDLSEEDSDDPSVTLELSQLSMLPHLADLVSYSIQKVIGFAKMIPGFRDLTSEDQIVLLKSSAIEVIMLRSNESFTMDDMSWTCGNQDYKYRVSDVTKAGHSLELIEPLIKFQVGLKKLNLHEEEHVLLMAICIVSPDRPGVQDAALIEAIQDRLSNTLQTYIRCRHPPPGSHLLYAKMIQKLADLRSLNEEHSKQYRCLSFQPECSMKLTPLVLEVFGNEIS
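Signal is fluorescence polarization, reporting how far test compounds block the interaction of VDR with the SRC2-3 coregulator peptide after a 2 h room-temperature incubation.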
Numbers without * were called inactive; ! = a repeat was not active; [ ] = another dose, or the depositor's remark. Calls come from the whole dose curve; as a rule, active = well fitted curve in the direction sought with a large enough effect; inconclusive = small, poorly fitted or top-dose-only effect, or another doubt; inactive = no such curve, though single readings can be large; an effect the other way counts as inactive or inconclusive. Potency is the fitted concentration of half-maximal effect.

Screening CC(C)COc1ncnc2c1sc1nc3c(cc12)COC(C)(C)C3 returned BAZ2B block 1%.
`CCCCn1c(N)c(N(CCOC)C(=O)CN2c3ccccc3CC2C)c(=O)[nH]c1=O` (stereo not drawn) gave G9a block 20µM*, BAZ2B block -19%, JMJD2A Tudor inh -10%[57.1 µM], HP1b chromo inh 20%, PLK1 PBD inh -14% and VDR inh -12%.
Screening O=C(Oc1ccccc1C(=S)N1CCOCC1)c1ccccc1 returned G9a block 45µM*, BAZ2B block -2%, JMJD2A Tudor inh -5%, HP1b chromo inh 13%, PLK1 PBD inh inconclusive and VDR inh -2%.
C#CCOCCOCCOCCNc1nc(N2CCOCC2)nc(N2CCN(C(=O)[C@H](CCC(=O)O)n3cc([C@@H](N)CCCCN)nn3)CC2)n1 was read as JMJD2A Tudor inh -19%, HP1b chromo inh 37%, PLK1 PBD inh -4% and VDR inh 3%.
`O=C(Nc1nccs1)C1(c2ccc(Cl)cc2)CC1` gave G9a block 24%, BAZ2B block -1%, JMJD2A Tudor inh 2%, HP1b chromo inh 55%, PLK1 PBD inh 8% and VDR inh -3%.
`COc1ccccc1C(=O)Nc1cc(Cl)ccc1O` gave G9a block 56µM*, BAZ2B block -1%, JMJD2A Tudor inh -10%, HP1b chromo inh 10%, PLK1 PBD inh 2% and VDR inh -15%.
Cc1c(C(=O)N(C)C)c2cc(Cl)ccc2n1O was read as G9a block inconclusive, BAZ2B block 3%, JMJD2A Tudor inh -7%, HP1b chromo inh 18%, PLK1 PBD inh -20% and VDR inh 22%.
`CCNc1ncc2nc(C)c(=O)n(C3CC3)c2n1` gave G9a block 9%[0.501 µM] and VDR inh -10%.
`O=C(NCc1nnnn1-c1ccc(F)cc1)c1ccc(S(=O)(=O)N2CCOCC2)cc1` gave PLK1 PBD inh 1%.
O=C(Cn1ccc2cc(S(=O)(=O)N3CCCC3)ccc21)NCc1ccco1 was read as G9a block inconclusive, BAZ2B block -11%[57.1 µM], JMJD2A Tudor inh 79µM*, HP1b chromo inh -18%, PLK1 PBD inh inconclusive and VDR inh -14%.
CCOCCCn1cc(C(=O)c2cc(Br)ccc2O)cc(C#N)c1=O was read as G9a block -28%[59 µM], BAZ2B block 56µM*, JMJD2A Tudor inh -8%, HP1b chromo inh 27%, PLK1 PBD inh -6% and VDR inh -9%.
Screening COc1ccc(Cl)cc1NC(=O)CN(C)C(=O)c1ccc2c(c1)OCCO2 returned G9a block 40µM*, BAZ2B block 4%, JMJD2A Tudor inh -8%, HP1b chromo inh 24%, PLK1 PBD inh 0% and VDR inh 16%.
`S=P(N1CC1)(N1CC1)N1CC1` gave G9a block 7.9µM*!, BAZ2B block 23%, JMJD2A Tudor inh -17%, HP1b chromo inh inconclusive, PLK1 PBD inh inconclusive and VDR inh 89µM*!.
Screening CC(=NNc1nc2ccccc2s1)c1ccncn1 returned JMJD2A Tudor inh inconclusive, HP1b chromo inh -16%, PLK1 PBD inh -9% and VDR inh -6%.
Cc1ccc(Sc2ncnc3onc(C)c23)cc1 was read as G9a block 27%, BAZ2B block 5%, JMJD2A Tudor inh 16%[11.4 µM], HP1b chromo inh 32%, PLK1 PBD inh 19µM* and VDR inh -19%.
Screening COc1ccccc1CNC(=O)c1ccc2c(=O)n(CCCN3CCCC3=O)c(=S)[nH]c2c1 returned G9a block 9%[59 µM], BAZ2B block inconclusive, JMJD2A Tudor inh -31%, HP1b chromo inh 15%, PLK1 PBD inh -8% and VDR inh -8%.
`COc1ccc2c(c1)cc1c(=O)n(CC(=O)NCCCc3ccccc3)nc(C)n12` gave G9a block -6%[59 µM], BAZ2B block 6%, JMJD2A Tudor inh -14%, HP1b chromo inh 30% and VDR inh -1%.
Cc1noc(C)c1CSCC(=O)Nc1cc(Cl)ccc1N1CCOCC1 was read as G9a block 7%, BAZ2B block -15%, JMJD2A Tudor inh -1%, HP1b chromo inh 27%, PLK1 PBD inh 0% and VDR inh -1%.
S=c1[nH]nc(COc2ccccc2)n1/N=C/c1cccs1 was read as G9a block 1.4µM*, BAZ2B block -29%, JMJD2A Tudor inh inconclusive, HP1b chromo inh -20%, PLK1 PBD inh -26% and VDR inh -14%.
For Cc1ccc2nc(NC(=O)CSc3cc(C)[nH]c(=O)n3)sc2c1 the results were G9a block inconclusive, BAZ2B block -24%, JMJD2A Tudor inh -18%, HP1b chromo inh 64% and VDR inh 2%.
Cc1ccc(NC(=O)c2cc(C)n(-c3ccccc3)c2C)cc1 was read as G9a block inconclusive, BAZ2B block inconclusive, JMJD2A Tudor inh -30%, HP1b chromo inh -18%, PLK1 PBD inh 2% and VDR inh 2%.
O=C(Nc1ccc(Br)cc1)c1cc(Br)c(Br)s1 was read as G9a block -51%[12.7 µM] and VDR inh 4%.
Cc1nccc(-c2cccc(N/N=C(\C#N)C(=O)c3ccccc3)c2)n1 was read as G9a block inconclusive, BAZ2B block -28%, JMJD2A Tudor inh inconclusive, HP1b chromo inh -5%, PLK1 PBD inh -11% and VDR inh -11%.
CCN(c1ccccc1)S(=O)(=O)c1ccc(Oc2ccc(-n3ccnc3)cc2)nc1 was read as G9a block 23%[59 µM], BAZ2B block inconclusive, JMJD2A Tudor inh 89µM*, HP1b chromo inh -6%, PLK1 PBD inh -2% and VDR inh -2%.
For CCCCn1c(Cc2ccccc2)n[nH]c1=S the results were G9a block 13µM*, BAZ2B block -3%, JMJD2A Tudor inh 4µM*, HP1b chromo inh inconclusive, PLK1 PBD inh -15% and VDR inh -13%.
`CCOC(=O)C1=C(CNCc2ccccc2)NC(=O)NC1c1ccc(C)cc1` (stereo not drawn) gave G9a block inconclusive, JMJD2A Tudor inh inconclusive, HP1b chromo inh -5% and VDR inh -13%.
Screening COc1ccc(Cl)cc1NC(=O)CN(C)C(=O)c1cccc2cccnc12 returned JMJD2A Tudor inh -21%, HP1b chromo inh 23%, PLK1 PBD inh -8% and VDR inh -17%.
For Cc1c(C)n(C(=O)CSc2nc3ccccc3[nH]2)c2ccccc12 the results were G9a block 50µM*, BAZ2B block inconclusive, JMJD2A Tudor inh inconclusive, HP1b chromo inh 2%, PLK1 PBD inh -18% and VDR inh -9%.

Compound activity deposited in PubChem BioAssay by National Center for Advancing Translational Sciences (NCATS).
